SMILES strings stand for the structures. Values without a mark were called inactive. Inconclusive results are not listed. Active and inactive are the calls of the source. Unless noted, the call rests on the fitted dose curve; in most records, active means well fitted curve in the direction sought with a large enough effect in the repeat runs; inconclusive means weak or mixed curves; inactive means no such curve, though single readings can be large; an effect the other way counts as inactive or inconclusive.

A short description of test [1]: qHTS assay to identify small molecule antagonists of the estrogen receptor alpha (ER-alpha) signaling pathway using the BG1 cell line in the presence of 0.1 nM 17-beta-estradiol - cell viability counter screen (AID 1259241). Further: nearly all actives have a fitted effect of over 40% in size. The method, boiled down: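 Live-cell protease activity (CellTiter-Fluor fluorescence, 30 min) was read in the same wells after VM7Luc4E2 cells had been exposed to compounds with 0.1 nM 17beta-estradiol for 22 hr at 37C.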
For orientation: Quantitative high-throughput screening tests each substance at several concentrations.

Test [2] can be described thus: qHTS assay to identify small molecule antagonists of the androgen receptor (AR) signaling pathway using the MDA cell line in the presence of 0.5 nM R1881 - cell viability counter screen (AID 1259242). Further: nearly all actives have a fitted effect of over 45% in size. In a few lines: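 Cells seeded at 3,000/well and allowed 5 hr at 37C, 0% CO2 before compound transfer and R1881 (0.5 nM final) addition; 16 hr later, live-cell protease fluorescence indicated cytotoxicity.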

Test [3] concerns the target Estrogen receptor (Homo sapiens) (UniProt P03372). Kind of test: qHTS assay to identify small molecule antagonists of the estrogen receptor alpha (ER-alpha) signaling pathway using the BG1 cell line in the presence of 0.1 nM 17-beta-estradiol (AID 1259244). Further: nearly all actives have a fitted effect of over 50% in size. The method, boiled down:
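Luciferase signal from VM7Luc4E2 ERE-reporter cells, co-dosed with test compound and 0.1 nM final 17beta-estradiol for 22 h, read with ONE-Glo.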

A short description of test [4]: qHTS assay to identify small molecule HDAC inhibitors - cell viability counter screen (AID 1259365). Further: series mostly up to about 92 µM; nearly all actives have a fitted effect of over 50% in size. In a few lines: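 HCT-116 (wild type), 1,500 cells/well, overnight 37C/5% CO2; compound in DMSO 2hr; CellTiter-Glo 30min RT; luminescence read.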
Test [5] is described as follows: qHTS assay to identify small molecule agonists of the sonic hedgehog signaling (Shh) pathway - cell viability counter screen (AID 1259366). Further: nearly all actives have a fitted effect of over 50% in size. Further: potency means the concentration at half of the fitted maximal effect. In a few lines:
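CellTiter-Fluor fluorescence read-out, 1 hr at 37C, added after 23hr compound exposure. Cells: 3T3 Gli1-Luc, an NIH/3T3 clone with stably integrated Gli1-Luc reporter, plated 4hr before compound.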

The nature of test [6]: qHTS assay to identify small molecule antagonists of the sonic hedgehog signaling (Shh) pathway - cell viability counter screen (AID 1259367). Further: nearly all actives have a fitted effect of over 55% in size. The method, boiled down:
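Fluorescence read-out (CellTiter-Fluor, 1 hr at 37C) taken after 23 hr compound treatment of 3T3 Gli1-Luc cells stimulated with conditioned medium. Cells were seeded at 2,000 per well and pre-incubated 4 hr.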

Test [7] can be described thus: qHTS assay to identify small molecule agonists of the sonic hedgehog signaling (Shh) pathway (AID 1259368; calls by dose curve; further: nearly all actives have a fitted effect of over 15% in size; further: potency means the concentration at half of the fitted maximal effect). In a few lines:
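Following a 24 hr incubation with DMSO-dissolved compounds at 37 C, 5% CO2, Gli1-Luc NIH/3T3-derived cells received luciferase reagent for 30 min at room temperature prior to luminescence measurement.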

Test [8] in a line: qHTS assay to identify small molecule agonists of the estrogen receptor beta (ER-beta) signaling pathway - cell viability counter screen (AID 1259380). Further: nearly all actives have a fitted effect of over 30% in size. In a few lines: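 Compounds dissolved in DMSO were pin-transferred onto ER-beta-UAS-bla HEK293T cells that had settled 6 hr, and exposure ran 16 hr at 37C. Following the reporter read, CellTiter-Glo luminescence after 30 min at room temperature indicated cytotoxicity.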

Test [9] can be described thus: qHTS assay to identify small molecule antagonists of the estrogen receptor beta (ER-beta) signaling pathway - cell viability counter screen (AID 1259382). Further: series mostly up to about 92 µM; nearly all actives have a fitted effect of over 55% in size. The method, boiled down:
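CellTiter-Glo ATP luminescence measured after the LiveBLAzer read in the same wells; ER-beta-UAS-bla HEK293T cells, 16 hr compound treatment with 1nM 17-beta-estradiol agonist at 37C, 5% CO2.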

Test [10] concerns the target Estrogen receptor (Homo sapiens) (UniProt P03372). Kind of test: qHTS assay to identify small molecule agonists of the estrogen receptor alpha (ER-alpha) signaling pathway in the presence of an antagonist (AID 1259383; calls by dose curve; further: nearly all actives have a fitted effect of over 15% in size; further: potency means the concentration at half of the fitted maximal effect; on activation: top concentration of the series differs between compounds). The method, boiled down:
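Luminescent ERE-luciferase reporter, VM7Luc4E2 cells (endogenous ER-alpha); 10.0nM ICI-182,780 final; 15-point compound titration; 22hr at 37C; ONE-Glo, 30min RT.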

Test [11] is described as follows: qHTS assay to identify small molecule antagonists of the sonic hedgehog signaling (Shh) pathway (AID 1259369; calls by dose curve; further: nearly all actives have a fitted effect of over 45% in size). The method, boiled down: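 Read-out is luminescence from a firefly luciferase gene controlled by the Gli1 response element, in 3T3Gli1-Luc cells pre-incubated 4hr then exposed to compounds and conditioned medium for 24hr.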
Test [12] deals with Estrogen receptor beta (Homo sapiens) (UniProt Q92731). Kind of test: qHTS assay to identify small molecule agonists of the estrogen receptor beta (ER-beta) signaling pathway (AID 1259377; active means well fitted activation curve with a large enough effect in the signal ratio in the repeat runs, not every such curve was filed as active; the % refers to the signal ratio). In a few lines: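 Beta-lactamase reporter readout: fluorescence of LiveBLAzer B/G FRET substrate after 2 h at room temperature, following 16 h compound treatment of ER-beta-UAS-bla HEK293T cells at 37C in 2% charcoal-stripped FBS medium.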
Estrogen receptor beta (Homo sapiens), sequence (Q92731 whole entry, looked up): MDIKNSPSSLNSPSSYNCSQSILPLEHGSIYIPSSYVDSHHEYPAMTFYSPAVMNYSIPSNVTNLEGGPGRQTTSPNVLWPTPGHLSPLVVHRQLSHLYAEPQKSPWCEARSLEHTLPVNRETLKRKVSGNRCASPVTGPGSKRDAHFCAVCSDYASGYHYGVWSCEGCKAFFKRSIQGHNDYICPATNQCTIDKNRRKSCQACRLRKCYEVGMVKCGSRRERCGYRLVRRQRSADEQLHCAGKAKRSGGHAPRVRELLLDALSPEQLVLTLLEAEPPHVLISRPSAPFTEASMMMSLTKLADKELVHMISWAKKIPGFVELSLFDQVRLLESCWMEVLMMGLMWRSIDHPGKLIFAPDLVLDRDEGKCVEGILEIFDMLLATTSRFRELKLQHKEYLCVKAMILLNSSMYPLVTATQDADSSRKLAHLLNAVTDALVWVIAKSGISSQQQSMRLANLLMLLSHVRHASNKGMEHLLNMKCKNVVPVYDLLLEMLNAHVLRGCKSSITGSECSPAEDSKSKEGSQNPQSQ

Test [13] has the same target. Kind of test: qHTS assay to identify small molecule antagonists of the estrogen receptor beta (ER-beta) signaling pathway (AID 1259378; active means well fitted inhibition curve with a large enough effect in the signal ratio in the repeat runs, not every such curve was filed as active; the % refers to the signal ratio). In a few lines:
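ER-beta-UAS-bla HEK293T cells in 2% charcoal-stripped FBS medium treated with compound plus 1nM final 17-beta-estradiol for 16 hr at 37C. Beta-lactamase reporter read by FRET substrate fluorescence after 2 hours at room temperature.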

Test [14] in a line: qHTS assay to identify small molecule agonists of the androgen receptor (AR) signaling pathway in the presence of an antagonist - cell viability counter screen (AID 1259379).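 Further: MDA-kb2 human breast cancer cells carrying an MMTV luciferase reporter; series mostly up to about 92 µM; nearly all actives have a fitted effect of over 25% in size.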 The method, boiled down:
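Each compound was tested at 15 concentrations on MDA-kb2 cells in the presence of 3.0uM nilutamide. Viability was measured by CellTiter-Fluor fluorescence after a 16 hr incubation at 37C in a CO2-free atmosphere.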

Test [15] is described as follows: qHTS assay to identify small molecule agonists or antagonists of the thyroid stimulating hormone receptor (TSHR) signaling pathway - wild type cell line counter screen (AID 1259384; calls by dose curve). In a few lines: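 Wild-type Hek293 cells, 800/well, 18 h at 37C, then compound with Ro20-1724 for 30 min RT. cAMP by HTRF (cAMP-d2/anti-cAMP cryptate), 1 h RT, fluorescence read. 15 concentrations, triplicates.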

The target in test [16] is Thyrotropin receptor (Homo sapiens) (UniProt P16473). Kind of test: qHTS assay to identify small molecule antagonists of the thyroid stimulating hormone receptor (TSHR) signaling pathway (AID 1259385; calls by dose curve; further: nearly all actives have a fitted effect of over 20% in size). In a few lines:
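TSHR-HEK293 cells (800/well) plated 18 h, then compounds with Ro20-1724 and TSH at 1.5 ng/mL final, 30 min at room temperature. cAMP quantified by HTRF (cAMP-d2/anti-cAMP-cryptate, 1 h); 15 concentrations in triplicate.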

Test [17] in a line: qHTS assay to identify small molecule HDAC inhibitors (AID 1259364). Further: potency means the concentration at half of the fitted maximal effect.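 Further: wild-type HCT-116 cells with endogenous class I/II HDAC activity; nearly all actives have a fitted effect of over 45% in size.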 In a few lines: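 HCT-116 wt cells, 1,500/well, overnight attach. Compounds (DMSO) 2 h, 37 °C. HDAC-Glo I/II, 30 min RT. Luminescence.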

Estrogen receptor (Homo sapiens), sequence (P03372 whole entry, looked up): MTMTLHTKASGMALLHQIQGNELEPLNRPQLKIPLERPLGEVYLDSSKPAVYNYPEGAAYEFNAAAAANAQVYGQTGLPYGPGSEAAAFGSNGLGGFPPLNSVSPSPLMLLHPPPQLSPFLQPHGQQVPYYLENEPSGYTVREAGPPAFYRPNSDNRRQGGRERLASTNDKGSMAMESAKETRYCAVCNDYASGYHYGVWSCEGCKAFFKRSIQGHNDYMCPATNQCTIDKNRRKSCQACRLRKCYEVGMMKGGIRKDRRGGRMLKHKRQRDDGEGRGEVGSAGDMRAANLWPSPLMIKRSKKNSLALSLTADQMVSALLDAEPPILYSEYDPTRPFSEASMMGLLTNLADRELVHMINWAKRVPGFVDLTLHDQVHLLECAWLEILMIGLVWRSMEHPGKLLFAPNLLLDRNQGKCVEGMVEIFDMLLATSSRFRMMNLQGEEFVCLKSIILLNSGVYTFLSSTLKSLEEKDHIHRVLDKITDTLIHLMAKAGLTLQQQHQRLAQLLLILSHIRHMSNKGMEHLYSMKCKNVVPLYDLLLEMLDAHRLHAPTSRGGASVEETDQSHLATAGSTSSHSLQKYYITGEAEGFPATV
Thyrotropin receptor (Homo sapiens), sequence (P16473 whole entry, looked up): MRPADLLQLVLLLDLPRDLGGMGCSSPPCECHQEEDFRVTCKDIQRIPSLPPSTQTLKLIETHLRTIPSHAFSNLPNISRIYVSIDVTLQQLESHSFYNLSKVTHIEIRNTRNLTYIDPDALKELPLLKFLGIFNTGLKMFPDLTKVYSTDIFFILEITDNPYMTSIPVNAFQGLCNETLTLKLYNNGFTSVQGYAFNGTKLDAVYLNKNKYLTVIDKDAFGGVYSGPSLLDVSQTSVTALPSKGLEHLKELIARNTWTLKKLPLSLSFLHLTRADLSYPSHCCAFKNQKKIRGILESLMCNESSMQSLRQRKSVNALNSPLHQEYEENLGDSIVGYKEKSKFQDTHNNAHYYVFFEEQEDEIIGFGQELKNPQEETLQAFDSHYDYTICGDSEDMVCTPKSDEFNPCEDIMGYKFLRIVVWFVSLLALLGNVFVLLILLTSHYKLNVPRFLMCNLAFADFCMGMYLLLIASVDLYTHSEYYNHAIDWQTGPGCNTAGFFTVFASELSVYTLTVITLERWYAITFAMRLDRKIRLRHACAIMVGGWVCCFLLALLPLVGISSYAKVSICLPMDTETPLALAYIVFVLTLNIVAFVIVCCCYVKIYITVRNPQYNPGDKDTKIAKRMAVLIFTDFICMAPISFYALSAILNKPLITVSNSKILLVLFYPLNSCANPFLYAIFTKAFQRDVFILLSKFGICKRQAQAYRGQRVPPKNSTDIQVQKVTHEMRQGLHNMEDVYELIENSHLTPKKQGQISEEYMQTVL

With `COc1cc(C)c(Cc2cnc(N)nc2N)cc1OC`, the Potency entry in test [1], in test [2], in test [3], in [5], in test [6] and in [7] was “inactive” each time. The Potency result in test [8], in [9] and in [10] was “inactive” each time. For the same compound, in test [4], the compound was classed as inactive.
With `C[C@@H](O)[C@H]1C(=O)N2C(C(=O)O)=C(S[C@@H]3CN[C@H](CNS(N)(=O)=O)C3)[C@H](C)[C@H]12`, the Potency result in test [1], in test [2], in test [3], in test [5], in test [6] and in [7] was “inactive” throughout. In addition, the Potency result in test [11], in [12], in test [13], in [14], in test [8] and in test [9] was “inactive” in each case. The Potency result in [10] and in test [16] was “inactive” in each case. The call in [4] and in test [15] was inactive.
Take `CCCCCCCCCCCCCCCCN`: the Potency entry in test [1], in test [2], in test [3], in test [17], in [5] and in test [6] was “inactive” throughout. Further, the Potency result in test [7], in [11], in [14], in test [8], in test [9] and in [10] was “inactive” in each case. In addition, the Potency result in test [16] is “inactive”. In addition, the result in test [15] was inactive.
For `O=Cc1ccc(Cl)c([N+](=O)[O-])c1`, the Potency result in test [1], in [2], in test [3], in test [17], in [6] and in test [7] was “inactive” in each case. Besides, the Potency result in test [11], in test [12], in test [14], in test [8], in test [9] and in test [10] was “inactive” in each case. In addition, the Potency entry in [16] is “inactive”. Besides, the Potency in test [5] is 27300 nM (active). In test [15], the compound was called inactive.
Regarding `CCc1ccc2c(c1)C(=O)c1ccccc1C2=O`, the Potency entry in [1], in test [2], in test [3], in test [5], in test [6] and in [11] was “inactive” in each case. In addition, the Potency result in test [14], in [8], in [9] and in test [16] was “inactive” in each case. Besides, the outcome in test [4] and in [15] was inactive. The Potency in test [7] is 6860 nM (active); in [10], 2430 nM (active).
As for `CCCCCCCCS`, the Potency result in test [1], in test [2], in test [3], in test [5], in test [6] and in [7] was “inactive” each time. The Potency result in test [11], in test [12], in [14], in [8], in [9] and in test [10] was “inactive” each time. For the same compound, the call in [4] was inactive.
As to `Clc1cc(Cl)c2c(c1)N=C1CCCCCN1C2`, the Potency result in test [1], in test [2], in [3], in [5], in test [6] and in test [7] was “inactive” each time. Also, the Potency result in test [11], in test [9], in test [10] and in test [16] was “inactive” in each case. The outcome in [4] and in test [15] was inactive.
Regarding `CCCCCCCCCCCCSCCOCCO`, the Potency entry in test [1], in [2], in test [3], in test [17], in test [5] and in test [6] was “inactive” each time. Further, the Potency result in test [7], in [11], in [12], in [14], in [8] and in test [9] was “inactive” throughout. Moreover, the Potency entry in test [10] and in test [16] was “inactive” in each case. The compound was called inactive in test [15].
With `c1ccc(CCNc2nc(-c3ccccc3)cs2)cc1`, the Potency entry in test [1], in [2], in test [3], in test [5], in test [11] and in [12] was “inactive” each time. Further, the Potency entry in test [14], in test [9] and in [16] was “inactive” each time. For the same compound, the values for the Potency in test [17] and in test [10] were 2980 nM (active) and 944 nM (active), respectively. Besides, the result in test [15] was inactive.

The values above are taken from PubChem BioAssay (Tox21).
